# High-throughput results from PubChem.
# Compounds with a hit are over-represented: about 10% of the library has one in this group of screens.
# JMJD2A Tudor inh – qHTS Assay for Inhibitors of JMJD2A-Tudor Domain | AlphaScreen JMJD2A-Tudor / H3K4me3 peptide binding | Potency, µM (series often up to 114 µM), for inactives: at the top dose activity change, negative = inhibition, usual class: inhibitors | 390,000 tested, 4.4% active; also: % is scaled to controls: 0 for no effect and ±100 for the full control effect; nearly all actives have a fitted effect of over 50% in size
# HP1b chromo inh – HTS for Inhibitors of HP1-beta Chromodomain Interactions with Methylated Histone Tails | Chromobox protein homolog 1 (Homo sapiens), P83916 | AlphaScreen HP1-beta / biotin-H3K9me3 peptide binding | Potency, µM (highest dose often 114 µM), for inactives: at the highest dose activity change, negative = inhibition, hits mostly inhibitors | 390,000 tested, 0.56% active | AID 540317, 2011; also: nearly all actives have a fitted effect of over 70% in size
#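 Compound inhibition of the preformed complex between 50 nM HP1-beta and 50 nM biotinylated H3K9me3 peptide was read by AlphaScreen. Buffer was PBS pH 7.4 with 0.01% Tween-20. Incubations ran 30 min at room temperature, with 10 ug/mL donor/acceptor beads.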
# GLS inh – qHTS for Inhibitors of Glutaminase (GLS) | GLS enzymatic activity, qHTS titration | AID 624170, 2012 | Potency, µM (titrated, usually from 45.5 µM), inactives show top-dose activity change, negative = inhibition, hits mostly inhibitors | Glutaminase kidney isoform, mitochondrial (Homo sapiens), O94925 | 410,000 tested, 0.21% active; also: % is scaled to controls: 0 for no effect and ±100 for the full control effect
#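 Glutamate formation by hKGA was monitored fluorometrically using coupled glutamate oxidase, HRP and Amplex Red. Substrate was added as 1 mM L-glutamine solution; incubation was 30 min at RT after an initial read.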
# BAZ2B block – qHTS Assay for Inhibitors of BAZ2B | 360,000 tested, 4.4% active | Bromodomain adjacent to zinc finger domain protein 2B (Homo sapiens), Q9UIF8 | AlphaScreen BAZ2B-H3K14Ac peptide displacement | Potency, µM (top dose mostly 114 µM), for inactives: at the top dose activity change, negative = inhibition, hits mostly inhibitors | AID 504333, 2011; also: % is scaled to controls: 0 for no effect and ±100 for the full control effect; nearly all actives have a fitted effect of over 60% in size
#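 AlphaScreen displacement: compounds (up to 110uM) incubated 30 min at room temperature with a preformed 50 nM BAZ2B/50 nM biotinylated H3K14Ac peptide complex in PBS pH 7.4 with Tween-20. Donor and acceptor beads at 10 ug/mL final added, 20 min light-protected before reading.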
# G9a inh – qHTS Assay for Inhibitors of Histone Lysine Methyltransferase G9a; G9a H3K9 monomethylation, AlphaScreen, 2 h; Potency, µM (top dose mostly 102 µM), for the others: at the top dose activity, negative = inhibition, hits mostly inhibitors; 350,000 tested, 8.8% active; AID 504332, 2011; also: % is scaled to controls: 0 for no effect and ±100 for the full control effect; nearly all actives have a fitted effect of over 75% in size
#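 Enzyme 20 nM + cpd, 15 min RT; add b-H3K9 pep 500 nM / SAM 20 uM; 2 h RT; anti-H3K9me1 Ab 0.5 ug/mL + SA donor / anti-rabbit acceptor beads 20 ug/mL each, 10 min; AlphaScreen read.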
# Starred values were filed as active, the others as inactive; u = inconclusive; x = no result given; ! = not confirmed by another sample; [ ] = dose if it differs, or a comment. Calls follow the shape of the dose curve; as a rule, active = well fitted curve in the direction sought with a large enough effect; inconclusive = small, poorly fitted or top-dose-only effect, or another doubt; inactive = no such curve, though single readings can be large; an effect the other way counts as inactive or inconclusive. Potency is read from the fitted curve at half-maximal effect.
SMILES,JMJD2A Tudor inh,HP1b chromo inh,GLS inh,BAZ2B block,G9a inh
CCOC(=O)c1cnc2ccccc2c1Nc1ccc(N2CCOCC2)cc1,u,-14%,2%,u,u
CCOc1cc2[nH]c(=S)n(CC3CCCO3)c(=O)c2cc1OCC (stereo not given),u,16%,-11%,0%,u
Cc1cc(S(=O)(=O)N2CCN(CC(=O)N(C)Cc3ccccc3)CC2)ccc1Br,-11%,23%,0%,-7%,56µM*
CCOC(=O)c1ccc(S(=O)(=O)N2CCN(C(=O)C3CSC4(C)CCC(=O)N34)CC2)cc1 (stereo not given),-8%,34%,3%,-5%,22%[12.7 µM]
O=C(O)c1ncn(Cc2ccccc2)c1C(=O)O,6.3µM*,55%,-1%,32µM*,10µM*
CCc1cccc(NC(=O)C2CCN(C(=O)c3cnn(-c4ccccc4)c3-n3cccc3)CC2)c1,-30%,10%,2%,-18%,-6%[59 µM]
CCCN(CC1CC1)C(=S)NC(=O)c1ccc(S(=O)(=O)N2CCOCC2)cc1,-20%,9%,10%,x,28µM*
Cc1ccc(-c2nn(-c3cccc(F)c3)cc2CN(Cc2nccn2C)C(C)C)o1,u,u,u,u,10µM*
CC(O)CN(CCC(N)=O)CCC(N)=O (stereo not given),u,-27%,0%,56µM*,35µM*
COC(=O)C1=C(C)N(c2ccc(C)cc2)/C(=C/c2cccs2)C1=O,-22%[57.1 µM],47%,2%,7%,-3%[59 µM]
COc1ccnc(N2CCN(c3cccc(C(F)(F)F)c3)CC2)c1C#N,1%,20%,-3%,10%,-13%[2.33 µM]
CCn1c2ccc(C)cc2c2nnc(NN)nc21,u,21%,u,u,50µM*
CCOc1ccc(S(=O)(=O)NCCc2ccccn2)cc1,-1%,28%,1%,x,x
O=[N+]([O-])c1ccc(Cl)c(/C=N/n2c(COc3ccccc3)n[nH]c2=S)c1,50µM*,u,11%,-9%,8.9µM*
CCCn1c(=S)[nH]c2sc3c(c2c1=O)CCCC3,-33%,22%,-1%,-4%,-5%
Cc1cc(C)c(C(=O)CSc2nnc(C)c(=O)[nH]2)cc1C,-5%,31%,9%,-14%,40µM*
O=C(C1=NN[C@@H]2C(=O)N(c3cccc(C(F)(F)F)c3)C(=O)[C@H]12)C(c1ccccc1)c1ccccc1,-26%,14%,-6%,-25%,-45%[59 µM]
S=c1[nH]c2ccccc2n2c(=S)[nH]nc12,22µM*,19%,7%,50µM*,1.8µM*
Cc1cc(C)cc(C(=O)OCC(=O)Nc2ncccn2)c1,-27%,11%,-23%,-8%,8%[12.7 µM]
COc1cc(/C=C2/C(=N)N3N=C(CC(=O)N4CCOCC4)SC3=NC2=O)ccc1OCc1ccc(F)cc1,4.5µM*,10%,-8%,-23%,12%
CCN1CCN(C(=O)C(C)Nc2ccc(OC)cc2OC)CC1 (stereo not given),u,2%,15%,u,45µM*
Cc1cc(C=C2C(=O)c3ccccc3C2=O)c(C)n1-c1ccc(C(=O)O)cc1,-27%,-11%,-4%,u,35µM*
CCOC(=O)C1/C(=N\O)CC(C)(O)C(C(=O)OCC)C1c1ccc(N(C)C)cc1 (stereo not given),-36%,15%,32%,79µM*,18µM*
O=C1C(=O)N(CCCn2ccnc2)C(c2ccccn2)/C1=C(/O)c1ccccc1 (stereo not given),x,x,x,-8%,50µM*
O=C(COC(=O)CC1CCCC1)Nc1ccc(Cl)cc1,24%,64%,-1%,49%,34%
SMILES,JMJD2A Tudor inh,HP1b chromo inh,GLS inh,BAZ2B block,G9a inh
c1ccc(-c2nc3cnccn3c2Nc2ccc3c(c2)OCCO3)cc1,45µM*,u,u,u,u
COc1ccccc1Nc1ccc(NS(=O)(=O)c2ccc(C(C)=O)cc2)cc1,40µM*,u,33%,u,35µM*
O=C(c1noc2c1CCCC2)N1CCc2c([nH]c3ccccc23)C1c1ccccn1 (stereo not given),u,u,-6%,u,50µM*
COCCNC(=O)/C(C#N)=C/c1c(N2CCN(c3ccc(OC)cc3)CC2)nc2c(C)cccn2c1=O,50µM*,-13%,27%,40µM*,28µM*
CC1(C)CC2CC(C)(CN2CC(=O)C(C#N)c2ccccc2)C1 (stereo not given),-26%,34%,11%,-11%,u
CC(=O)Oc1ccc2nonc2c1OC(C)=O,u,20µM*,x,x,x
O=C(CN1C(=O)/C(=C/c2ccc(C(F)(F)F)cc2)Sc2ccccc21)NCCCN1CCOCC1,-19%,22%,-5%,-29%,-7%[59 µM]
